Rows were chosen to be rich in hits. Some 1.8% of all compounds tested hit in one or more screens of this group.
PfHsp40 rescue: restores yeast growth despite PfHsp40 toxicity; 340,000 tested, 0.68% active; S. cerevisiae expressing PfHsp40, growth rescue, ATP luminescence; growth rescue, % at 12.5 µM; in the data active = growth rescue above about 28%, passing the limit was not always enough;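 also: yeast W303a lacking pdr1 and pdr3 grown in galactose medium; growth measured after three days at 30 °C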
PrP 5UTR inh: suppresses PrP 5' UTR mRNA reporter expression | cell-based PrP 5' UTR mRNA reporter, plate reader | 340,000 tested, 0.35% active | inhibition, % (concentration not given with the values); in the data active = inhibition above about 52%; also: 0 = median of the neutral control wells
PrPC surface inh: cell surface PrPC inhibition, primary TR-FRET screen | P04156 | TR-FRET read-out | inhibition, % at 13.8 µM | 370,000 tested, 0.43% active | AID 720596; in the data active = inhibition above about 24%; also: 0% = median of the test wells and 100% = reference compound wells
MazEF act: increases E. coli MazEF RNase cleavage of RNA; activation, % at 20 µM; 350,000 tested, 0.32% active; FAM/BHQ RNA-DNA oligo cleavage fluorescence, 5 h; P0AE70; AID 504720; in the data active = activation above about 50%
Target sequence (P0AE70 whole entry, looked up): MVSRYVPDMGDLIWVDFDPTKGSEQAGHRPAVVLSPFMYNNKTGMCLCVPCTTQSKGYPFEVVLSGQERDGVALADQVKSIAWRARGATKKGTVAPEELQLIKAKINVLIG
PriA SSB inh: blocks PriA binding to SSB C-terminal tail; inhibition, % at 33 µM; 430,000 tested, 0.6% active; AlphaScreen SSBct-PriA binding, biotinylated peptide; in the data active = inhibition mostly above about 37%, no sharp cut-off; inactive = mostly below about 20%;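 also: plate controls were negative control peptide for no effect and reference peptide for full effect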
The depositor's hits bear a star.

For CCn1ccnc1CN1CCN(CC=C(C)C)C(CCO)C1 (stereo not given) the results were PfHsp40 rescue -1, PrP 5UTR inh -7, PrPC surface inh -6, MazEF act -22 and PriA SSB inh -12.
For O=C(c1ccccc1F)N1CCC(CSCc2ccco2)CC1 the results were PriA SSB inh 12.
For Clc1ccc(-c2n[nH]c3c2CCC3)cc1Cl the results were PfHsp40 rescue 241*, PrP 5UTR inh -11, PrPC surface inh 3, MazEF act 0 and PriA SSB inh -10.
COc1ccc(NC(=O)N(C)C[C@H]2Oc3ccc(NC(=O)Nc4ccc5c(c4)OCO5)cc3C(=O)N([C@H](C)CO)C[C@@H]2C)cc1 was read as PfHsp40 rescue 54*, PrP 5UTR inh -31, PrPC surface inh 9, MazEF act 11 and PriA SSB inh 17.
For CCCCCn1c(NS(=O)(=O)c2ccc(Cl)cc2)c(S(=O)(=O)c2ccc(C)cc2)c2nc3ccccc3nc21 the results were PriA SSB inh 43.
O=C1Nc2ccccc2SC(c2ccccc2)C1O (stereo not given) was read as PfHsp40 rescue 0, PrPC surface inh 4, MazEF act -1 and PriA SSB inh -8.
Cc1cc2cccnc2c2ncccc12 was read as PriA SSB inh 163*.
Screening COc1cccc2c1SCc1ccccc1C2CC(N)=O (stereo not given) returned PfHsp40 rescue 2, PrP 5UTR inh -21, PrPC surface inh -4, MazEF act 3 and PriA SSB inh -7.
`O=C(Nc1ccc(C(=O)N2CCOCC2)cc1)c1cnn2c(C(F)F)cc(-c3ccccc3)nc12` gave PfHsp40 rescue 1, PrP 5UTR inh -3, PrPC surface inh -9, MazEF act 66* and PriA SSB inh -15.
For CC(=O)C=C(C)Nc1ccccc1O the results were PriA SSB inh 1.
Screening Cc1cc(C(=O)CSc2cccc[n+]2[O-])c(C)n1-c1ccccc1 returned PfHsp40 rescue 0, PrP 5UTR inh -10, PrPC surface inh 1, MazEF act -8 and PriA SSB inh 3.
For Cc1noc(-c2ccc3nccnc3c2)n1 the results were PriA SSB inh 41*.
Screening O=S(=O)(c1ccc(NC(=S)N/N=C/c2ccc(O)c(O)c2)cc1)N1CCOCC1 returned PfHsp40 rescue 1, PrP 5UTR inh -7, PrPC surface inh -1 and MazEF act 9.
`N#Cc1nc(Cc2ccccc2)oc1N1CCCC1` gave PfHsp40 rescue 2, PrP 5UTR inh -21, PrPC surface inh 1, MazEF act 7 and PriA SSB inh -2.
For CCOc1ccc2nc(N(CCCn3ccnc3)C(=O)c3cccs3)sc2c1 the results were PriA SSB inh 40*.
O=C1CCCN1c1ccc(S(=O)(=O)NCCOc2ccccc2)cc1 was read as PfHsp40 rescue -1, PrP 5UTR inh -2, PrPC surface inh 2, MazEF act -2 and PriA SSB inh -10.
For Cc1ccccc1C(=O)NNC(=S)NC(=O)c1ccc(Cl)cc1Cl the results were PfHsp40 rescue 395*, PrP 5UTR inh -32, PrPC surface inh 1, MazEF act -1 and PriA SSB inh -15.
Cc1ccccc1-n1ncc2c([N+](=O)[O-])cc([N+](=O)[O-])cc21 was read as PfHsp40 rescue 0, PrP 5UTR inh -24, PrPC surface inh -21, MazEF act -1 and PriA SSB inh 64*.
`CCS(=O)(=O)c1nc2ccccc2n1Cc1ccccc1F` gave PriA SSB inh -4.
Screening COc1ccccc1N1C(=O)S/C(=C\c2ccc(C)s2)C1=O returned PfHsp40 rescue -1, PrP 5UTR inh -59, PrPC surface inh -1, MazEF act 22 and PriA SSB inh -10.
O=S(=O)(c1ccccc1)N1CCN=C1SCc1c(F)cccc1Cl was read as PfHsp40 rescue 6, PrP 5UTR inh -11, PrPC surface inh 3, MazEF act -3 and PriA SSB inh -10.
Screening CCOc1ccc(CCNC(=O)c2cc3sccc3n2CC)cc1OCC returned PfHsp40 rescue 6, PrP 5UTR inh -10, PrPC surface inh 6, MazEF act 0 and PriA SSB inh 10.
COc1cc(OC)c(C#N)c(S(=O)(=O)Cc2ccccc2)c1 was read as PfHsp40 rescue 64*, PrP 5UTR inh -10, PrPC surface inh 7, MazEF act 0 and PriA SSB inh -13.
`CC(C)C(=O)NNS(=O)(=O)c1ccccc1[N+](=O)[O-]` gave PfHsp40 rescue 55*, PrP 5UTR inh -14, PrPC surface inh -3, MazEF act 0 and PriA SSB inh 5.
For O=C(CSc1nnc(NC(=O)c2c(F)cccc2F)s1)Nc1ccc(F)cc1 the results were PfHsp40 rescue 0, PrP 5UTR inh -17, PrPC surface inh 9, MazEF act 179* and PriA SSB inh -8.
For O=C(Oc1cc2oc(=O)cc(-c3ccccc3)c2cc1Cl)C1CCCCC1 the results were PfHsp40 rescue 68*, PrP 5UTR inh -15, PrPC surface inh -1, MazEF act 2 and PriA SSB inh -18.
`COc1ccc(NC(=O)NS(=O)(=O)c2ccc(C)cc2)c(OC)c1` gave PfHsp40 rescue 2, PrP 5UTR inh -24, PrPC surface inh -8, MazEF act 0 and PriA SSB inh 53*.
COc1ccc(C)cc1NC(=O)CSc1nnc(COc2ccc(Cl)cc2)n1Cc1ccco1 was read as PfHsp40 rescue 48*, PrP 5UTR inh -28, PrPC surface inh 9, MazEF act 5 and PriA SSB inh 7.
For CC1(C)CC(C(CC(=O)N2CCCC2)Cc2ccccc2)CCO1 (stereo not given) the results were PfHsp40 rescue 0, PrP 5UTR inh -9, PrPC surface inh 7, MazEF act -1 and PriA SSB inh -10.
For CC(ON=Cc1ccccc1O)C(=O)Nc1ccccc1C(=O)N1CCOCC1 (stereo not given) the results were PriA SSB inh -5.
`Brc1cc2c(cc1C1Nc3ccccc3C3C=CCC31)OCO2` (stereo not given) gave PfHsp40 rescue -1, PrP 5UTR inh -18, PrPC surface inh 8, MazEF act 4 and PriA SSB inh 8.
Screening CC(C)CCC[C@](C)(O)c1ccc(C(=O)O)cc1O returned PrPC surface inh 2.
Cc1ccc(OCc2nc(C#N)c(N3CCC(C)CC3)o2)cc1 was read as PriA SSB inh 96*.
COc1cc2sc3ccc(C#Cc4ccccn4)cc3c(=O)c2cc1OC was read as PfHsp40 rescue -1, PrP 5UTR inh -10, PrPC surface inh 3, MazEF act -76 and PriA SSB inh 7.
Screening CCCn1nc(C(=O)NCC(C)(C)N2CCOCC2)c2ccccc2c1=O returned PfHsp40 rescue -2, PrP 5UTR inh -6, PrPC surface inh -2, MazEF act 2 and PriA SSB inh -18.
`CC1(C)c2ccccc2-n2c1cc1oc(=O)cc(O)c1c2=O` gave PfHsp40 rescue 60*, PrP 5UTR inh -6, PrPC surface inh 5, MazEF act 6 and PriA SSB inh -4.
Screening CCN(CC)S(=O)(=O)c1ccc(Cl)c(NC(C)=O)c1 returned PfHsp40 rescue -1, PrP 5UTR inh -16, PrPC surface inh -1, MazEF act -1 and PriA SSB inh -1.
Screening NC(Cc1ccc(Cl)cc1)c1csc(Nc2ccc(S(N)(=O)=O)cc2)n1 (stereo not given) returned PrPC surface inh 12.
Screening Cc1cc2ccccc2n1CCNC(=O)Nc1cn(C)c2ccccc12 returned PriA SSB inh 5.

Assay outcomes: PubChem, several laboratories
